Source: paper PMC5700166
Numbering of substitutions follows the chain as printed.

How the values were obtained:
Experiment in all cases: protein-binding microarray (PBM); PBM: ~300 nM protein, 6 mM HEPES pH 7.8, 80 mM KCl, 0.5 mM EDTA, 0.5 mM EGTA, 6% glycerol, 35 ng/ul poly-dIdC, 1% milk, 1 h, room temperature; Ap Aiptasia and Nv Nematostella (sea anemones) / Co Capsaspora / Aq Amphimedon (sponge) / Dm Drosophila / Hu human; RHD is the Rel homology domain; high values mean tight binding
Conditions in all cases: dsDNA, one strand shown
GST-Ap-NF-kB RHD = target: T1, GST-Ap-NF-kB RHD (Exaiptasia pallida (Aiptasia), UniProt A0A913YAJ5 2-422)
T1 sequence: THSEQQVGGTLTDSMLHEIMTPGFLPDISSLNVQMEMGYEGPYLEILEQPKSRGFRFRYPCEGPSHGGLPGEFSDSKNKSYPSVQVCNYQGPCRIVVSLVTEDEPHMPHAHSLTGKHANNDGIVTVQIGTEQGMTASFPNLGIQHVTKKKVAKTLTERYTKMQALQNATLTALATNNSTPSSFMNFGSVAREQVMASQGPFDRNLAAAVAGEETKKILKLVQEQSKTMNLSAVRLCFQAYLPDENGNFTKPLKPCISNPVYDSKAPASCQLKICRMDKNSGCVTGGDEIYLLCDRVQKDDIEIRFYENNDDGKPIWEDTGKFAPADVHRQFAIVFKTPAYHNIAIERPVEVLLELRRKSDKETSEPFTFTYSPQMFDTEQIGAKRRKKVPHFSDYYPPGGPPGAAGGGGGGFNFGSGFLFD

[1] = target: T2, GST-Nv-NF-kB (Cys allele) (Nematostella vectensis, UniProt E5G601 2-411)
T2 sequence: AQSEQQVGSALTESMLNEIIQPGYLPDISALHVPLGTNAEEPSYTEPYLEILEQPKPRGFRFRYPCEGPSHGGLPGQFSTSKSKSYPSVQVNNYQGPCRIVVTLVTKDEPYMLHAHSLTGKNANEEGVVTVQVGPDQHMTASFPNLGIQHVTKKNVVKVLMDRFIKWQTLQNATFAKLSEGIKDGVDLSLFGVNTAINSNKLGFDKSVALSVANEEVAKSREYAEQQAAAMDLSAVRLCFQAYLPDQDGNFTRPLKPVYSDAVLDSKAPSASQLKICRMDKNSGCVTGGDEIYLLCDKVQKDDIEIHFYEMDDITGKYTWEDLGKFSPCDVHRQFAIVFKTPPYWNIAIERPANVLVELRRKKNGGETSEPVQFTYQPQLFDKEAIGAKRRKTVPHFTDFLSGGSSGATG

[2] = target: T3, GST-Nv-NF-kB (Ser allele) (Nematostella vectensis, UniProt A7UNT2 2-411)
T3 sequence: T2 sequence with Q21R, C66S, S207N, E215Q, V217A, E225K, A268E, D399E

GST-Co-NF-kB = target: T4, GST-Co-NF-kB (Capsaspora owczarzaki, UniProt F1ARL5 200-546)
T4 sequence: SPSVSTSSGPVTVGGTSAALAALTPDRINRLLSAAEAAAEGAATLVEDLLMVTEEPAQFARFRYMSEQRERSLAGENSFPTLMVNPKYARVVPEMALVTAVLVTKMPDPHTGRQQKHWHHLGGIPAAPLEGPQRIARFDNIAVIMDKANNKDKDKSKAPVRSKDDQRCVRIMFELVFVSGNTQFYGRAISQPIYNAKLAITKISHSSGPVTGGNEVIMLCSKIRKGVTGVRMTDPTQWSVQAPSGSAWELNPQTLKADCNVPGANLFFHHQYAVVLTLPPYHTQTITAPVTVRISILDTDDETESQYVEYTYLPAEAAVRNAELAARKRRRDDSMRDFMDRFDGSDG

GST-Dm-Relish = target: T5, GST-Dm-Relish (Drosophila melanogaster, UniProt Q94527 99-473)
T5 sequence: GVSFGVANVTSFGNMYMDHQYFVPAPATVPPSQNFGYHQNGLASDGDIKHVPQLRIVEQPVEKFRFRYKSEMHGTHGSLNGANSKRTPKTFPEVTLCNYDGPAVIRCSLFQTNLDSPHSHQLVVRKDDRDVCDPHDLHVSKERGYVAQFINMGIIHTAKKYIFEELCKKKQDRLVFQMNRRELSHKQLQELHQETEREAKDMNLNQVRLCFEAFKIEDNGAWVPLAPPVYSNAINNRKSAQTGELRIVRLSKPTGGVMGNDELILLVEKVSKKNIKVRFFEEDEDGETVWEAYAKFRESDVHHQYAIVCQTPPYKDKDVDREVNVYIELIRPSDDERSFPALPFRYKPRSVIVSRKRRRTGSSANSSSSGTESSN

GST-Aq-NF-kB = target: T6, GST-Aq-NF-kB (Amphimedon queenslandica, UniProt A9Y5G7 2-389)
T6 sequence: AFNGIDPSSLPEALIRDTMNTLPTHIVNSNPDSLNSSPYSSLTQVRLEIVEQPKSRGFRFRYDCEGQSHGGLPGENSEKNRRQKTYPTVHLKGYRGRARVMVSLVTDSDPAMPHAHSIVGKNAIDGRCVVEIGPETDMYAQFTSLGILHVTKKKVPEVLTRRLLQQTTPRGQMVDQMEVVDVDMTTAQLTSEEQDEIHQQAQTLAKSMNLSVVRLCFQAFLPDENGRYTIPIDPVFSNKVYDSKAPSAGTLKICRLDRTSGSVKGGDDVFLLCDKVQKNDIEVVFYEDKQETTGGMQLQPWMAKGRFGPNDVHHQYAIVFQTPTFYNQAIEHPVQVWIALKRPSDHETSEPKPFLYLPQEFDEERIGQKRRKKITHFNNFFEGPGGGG

GST-Hu-p50 = GST-Hu-p50 (Homo sapiens, UniProt P19838 7-356)
Chain of GST-Hu-p50 (P19838 7-356): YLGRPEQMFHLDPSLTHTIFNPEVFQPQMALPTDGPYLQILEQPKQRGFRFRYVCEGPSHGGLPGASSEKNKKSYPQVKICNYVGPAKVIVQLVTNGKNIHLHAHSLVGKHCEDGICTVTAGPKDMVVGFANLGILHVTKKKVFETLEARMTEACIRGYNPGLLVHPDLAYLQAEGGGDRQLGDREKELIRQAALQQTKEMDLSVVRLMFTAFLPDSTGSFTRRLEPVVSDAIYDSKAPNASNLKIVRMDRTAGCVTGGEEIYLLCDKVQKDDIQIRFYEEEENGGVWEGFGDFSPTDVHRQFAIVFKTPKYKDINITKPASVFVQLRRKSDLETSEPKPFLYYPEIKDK

Row | Sequence | binding signal (GST-Ap-NF-kB RHD) [z-score] | binding signal [1] [z-score] | binding signal [2] [z-score] | binding signal (GST-Co-NF-kB) [z-score] | binding signal (GST-Dm-Relish) [z-score] | binding signal (GST-Aq-NF-kB) [z-score] | binding signal (GST-Hu-p50) [z-score]
1 | CCGATTAACATCAGGGTATACCCTGATGTTAATCGGGTCTTGATTCGCTTGACGCTGCTG | 4.43 | 3.42 | 2.44 | 2.48 | 4.16 | 6.04 | 2.22
2 | CCGATTAACATCAAGGGAGTCCCTGATGTTAATCGGGTCTTGATTCGCTTGACGCTGCTG | 5.78 | 4.59 | 4.3 | 1.18 | 8.56 | 4.92 | 3.72
3 | CCGATTAACATCAGGGAAACCCCTGATGTTAATCGGGTCTTGATTCGCTTGACGCTGCTG | 10.6 | 11.4 | 9.7 | 5.51 | 9.95 | 10 | 6.82
4 | CCGATTAACATCACCCTGGGAAATGATGTTAATCGGGTCTTGATTCGCTTGACGCTGCTG | 1.68 | 1.49 | 1.51 | 3.42 | 1.08 | 1.74 | 2.25
5 | CCGATTAACATCAGGAACTTCCCTGATGTTAATCGGGTCTTGATTCGCTTGACGCTGCTG | 4.62 | 5.28 | 3.16 | 1.73 | 4.4 | 7.58 | 3.6
6 | CCGATTAACATCAGGGGGTTGGATGATGTTAATCGGGTCTTGATTCGCTTGACGCTGCTG | 4.25 | 3.25 | 4.6 | 2.05 | 4.45 | 3.38 | 4.51
7 | CCGATTAACATCAAATTCCCAACTGATGTTAATCGGGTCTTGATTCGCTTGACGCTGCTG | 2.17 | 3.56 | 3.7 | 2.15 | 3.39 | 2.22 | 2.66
8 | CCGATTAACATCACCCACTCCCCTGATGTTAATCGGGTCTTGATTCGCTTGACGCTGCTG | 4.11 | 2.69 | 3.92 | 2.82 | 1.47 | 3.04 | 3.03
9 | CCGATTAACATCAAGGGAGTTCCTGATGTTAATCGGGTCTTGATTCGCTTGACGCTGCTG | 4.53 | 4.56 | 2.92 | 1.22 | 5.02 | 5.71 | 3.7
10 | CCGATTAACATCAGGATCCCCCCTGATGTTAATCGGGTCTTGATTCGCTTGACGCTGCTG | 8.27 | 6.24 | 6.33 | 5.45 | 8.78 | 6.39 | 6.19
11 | CCGATTAACATCAAACTTCCCCCTGATGTTAATCGGGTCTTGATTCGCTTGACGCTGCTG | 7.75 | 7.86 | 9.14 | 9.35 | 7.36 | 7.49 | 6.72
12 | CCGATTAACATCAAGGGTGGGAATGATGTTAATCGGGTCTTGATTCGCTTGACGCTGCTG | 1.69 | 1.84 | 1.42 | 2.88 | 1.66 | 2.63 | 1.83
13 | CCGATTAACATCAGACATTCCCCTGATGTTAATCGGGTCTTGATTCGCTTGACGCTGCTG | 7.03 | 8.78 | 8.26 | 5.38 | 4.78 | 6.59 | 5.51
14 | CCGATTAACATCAGGGGAACAACTGATGTTAATCGGGTCTTGATTCGCTTGACGCTGCTG | 5.15 | 4.83 | 5.57 | 5.75 | 8.64 | 5.43 | 3.48
15 | CCGATTAACATCAAAAATTCCCGTGATGTTAATCGGGTCTTGATTCGCTTGACGCTGCTG | 5.97 | 8.78 | 8.06 | 6.08 | 7.67 | 7.49 | 5.55
16 | CCGATTAACATCAGGATTACCCATGATGTTAATCGGGTCTTGATTCGCTTGACGCTGCTG | 2.92 | 2.65 | 2.12 | 1.67 | 2.52 | 3.19 | 1.83
17 | CCGATTAACATCAGAACACCCCCTGATGTTAATCGGGTCTTGATTCGCTTGACGCTGCTG | 5.58 | 4.69 | 4.4 | 3.33 | 4.87 | 5.48 | 5.09
18 | CCGATTAACATCAGGGGAAAATATGATGTTAATCGGGTCTTGATTCGCTTGACGCTGCTG | 6.98 | 8.57 | 11.7 | 10.2 | 4.1 | 6.25 | 6.72
19 | CCGATTAACATCAAAAAGTCCCCTGATGTTAATCGGGTCTTGATTCGCTTGACGCTGCTG | 9.45 | 10.8 | 11.1 | 5.57 | 10 | 8.93 | 7.85
20 | CCGATTAACATCACCGGGGATAGTGATGTTAATCGGGTCTTGATTCGCTTGACGCTGCTG | 3.55 | 2.68 | 3.34 | 3.83 | 2.1 | 1.82 | 2.98
21 | CCGATTAACATCACATTTTCCCCTGATGTTAATCGGGTCTTGATTCGCTTGACGCTGCTG | 6.76 | 8.07 | 10.5 | 9.7 | 3.97 | 5.38 | 6.01
22 | CCGATTAACATCACGGGATTTGGTGATGTTAATCGGGTCTTGATTCGCTTGACGCTGCTG | 1.89 | 1.93 | 1.12 | 1.17 | 1.79 | 1.61 | 2.36
23 | CCGATTAACATCAAAATTTACCCTGATGTTAATCGGGTCTTGATTCGCTTGACGCTGCTG | 3.17 | 5.04 | 6.15 | 4.27 | 4.47 | 5.23 | 4.09
24 | CCGATTAACATCAGGGGAAATAATGATGTTAATCGGGTCTTGATTCGCTTGACGCTGCTG | 6.88 | 8.65 | 11.6 | 9 | 5.53 | 5.68 | 6.58
25 | CCGATTAACATCACGGGATTCCCTGATGTTAATCGGGTCTTGATTCGCTTGACGCTGCTG | 6.4 | 6.23 | 5.14 | 2.93 | 10.2 | 7.3 | 4.17
